Measurements taken from PubChem BioAssay (NCI).
About 83,000 compounds went through this panel and 20% of them were active in at least one assay; those are over-represented in the sample as a whole.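 Assay: single dose, 48 h. Readout: percent growth (0 = no net growth; negative = cell death). Active: <10.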 Active and inactive are the calls of the source.

Tested on: M14 melanoma
Experiment: NCI-60 one-dose screen, 48 h (100 = growth as untreated, 0 = no growth, -100 = all killed)
Details: 10 µM

| SMILES | growth |
| --- | --- |
| O=C1/C(=C\c2cn(C(=O)c3ccc(Cl)cc3)c3ccccc23)c2ccccc2N1C(=O)c1ccc(Cl)cc1 | 79.2% (inactive) |
| Cc1ccc(Nc2cc(C)nc(NCCCNc3ccnc4cc(Cl)ccc34)n2)cc1 | -86% (active) |
| COc1ccc(-c2nnc(-c3c(-c4ccccc4)nc4ncccn34)o2)cc1OC | 119% (inactive) |
| Oc1[nH]c2cc(Cl)ccc2c1/C=c1/ccc2c(c1)N=C(c1cc(F)cc(F)c1)N=2 | -9.94% (active) |
| Cc1cc(N(CCCNc2ccnc3cc(Cl)ccc23)Cc2ccc3c(c2)OCO3)nc(N2CCOCC2)n1 | -71.1% (active) |
| COc1cc(/C=N/NC(=O)c2ccccc2Nc2ccnc(C(F)(F)F)c2)ccc1O | 89.7% (inactive) |
| Cc1cc(N(CCCNc2ccnc3cc(Cl)ccc23)Cc2ccc3c(c2)OCO3)nc(N2CCCCC2)n1 | -86% (active) |
| Clc1ccc2c(NCCCNc3nccc(Nc4ccc(Br)cc4)n3)ccnc2c1 | -83.6% (active) |
| Cc1cc(N(CCCNc2ccnc3cc(Cl)ccc23)Cc2cccs2)nc(Cl)n1 | 22.9% (inactive) |
| Clc1ccc(Nc2ccnc(NCCCNc3ccnc4cc(Cl)ccc34)n2)cc1 | -80% (active) |
| Cc1cc(Cl)nc(N(CCCNc2ccnc3cc(Cl)ccc23)Cc2cccs2)n1 | -7.28% (active) |
| CCCCN(CCCC)c1cc(C(=O)CCCCCN)c2ccccc2n1 | 14.4% (inactive) |
| COc1ccc(-c2nc3sccn3c2-c2nc3c([nH]2)C(=O)c2ccccc2C3=O)cc1 | 130% (inactive) |
| CN(C)CCNC(=O)c1cccn2c(=O)c3cc4ccccc4cc3nc12 | -63.7% (active) |
| CC(C)=CCc1cc(O)cc2c1OC(C=C(C)C)C1=C2C(=O)C2=C(NCCS2(=O)=O)C1=O (centres undefined) | -87.2% (active) |
| Clc1ccc(Nc2ccnc(NCCNc3ccnc4cc(Cl)ccc34)n2)cc1 | -86.8% (active) |
| COc1cc(-c2nc(-c3nnc(-c4ccc(F)c(Cl)c4)o3)c3ccccn23)cc(OC)c1OC | 70% (inactive) |
| COc1ccc(-c2nc3ccccn3c2-c2nnc(-c3cc(OC)c(OC)c(OC)c3)o2)cc1 | 75.7% (inactive) |
| CN1CCC(CNc2cc(C3(C(=O)Nc4cc(C(=O)Nc5ccc(Cl)c(C(F)(F)F)c5)ccc4F)CC3)ncn2)CC1 | -52% (active) |
| CN1CCC2(CC1)NC(=O)c1c(c3ccc(Cl)c(Cl)c3n1C)C2C#N (centres undefined) | 23.8% (inactive) |

| SMILES | growth |
| --- | --- |
| COc1ccc(-c2nc3ncccn3c2-c2nnc(-c3ccsc3C)o2)cc1 | 107% (inactive) |
| COc1ccc2c(c1)/C(=C\c1c[nH]c3ccc(OC)cc13)C(=O)N2 | 29.8% (inactive) |
| O=C(Nc1cccc(Br)c1)c1cc(=O)[nH]c2ccccc12 | 104% (inactive) |
| NC(=O)CC1(c2ccccc2)CCCCC1 | 96% (inactive) |
| COC(=O)C(=C\c1ccc2c(c1)OCO2)/C(=C/c1ccc2c(c1)OCO2)C(=O)OC | 99.4% (inactive) |
| Fc1ccc(-c2nnc(-c3c(-c4ccc(F)cc4)nc4ccccn34)o2)cc1 | 116% (inactive) |
| COc1ccc(Nc2cc(C)nc(NCCCNc3ccnc4cc(Cl)ccc34)n2)cc1 | -81.1% (active) |
| COc1cc(-c2nnc(-c3c(-c4ccc(F)cc4)nc4ccccn34)o2)cc(OC)c1OC | 104% (inactive) |
| CCN(CC)CCNc1ccc(CO)c2oc3cc(Cl)ccc3c(=O)c12 | 60.3% (inactive) |
| CC(C)=CCc1cc(O)cc2c1OC(C=C(C)C)C1=C2C(=O)C2=C(C1=O)S(=O)(=O)CCN2 (centres undefined) | 27.6% (inactive) |
| Cc1cc(Nc2ccc(Cl)cc2)nc(NCCCNc2ccnc3cc(Cl)ccc23)n1 | -87.5% (active) |
| CC12O[C@H](C[C@@H](OC(=O)c3ccccc3)[C@H]1O)n1c3ccccc3c3c4c(c5c6ccccc6n2c5c31)C(=O)NC4=O | 44.4% (inactive) |
| Cc1ccc(C(=O)Nc2cccc(F)c2)cc1NC(=O)C1(c2ncnc3[nH]ccc23)CC1 | 60% (inactive) |
| COc1cc(-c2nc(-c3nnc(-c4ccccc4Cl)o3)c3ccccn23)cc(OC)c1OC | 112% (inactive) |
| COc1ccc(Nc2ccnc(NCCNc3ccnc4cc(Cl)ccc34)n2)cc1 | -16.6% (active) |
| COc1cc(Nc2ccnc(NCCNc3ccnc4cc(Cl)ccc34)n2)cc(OC)c1 | -79.9% (active) |
| O=C(Nc1nc2ccc(F)cc2s1)c1cc(-c2ccc(F)cc2)n2nc(-c3ccccc3)cc2n1 | 81% (inactive) |
| CC12O[C@H](C[C@@H](O)[C@H]1O)n1c3ccccc3c3c4c(c5c6ccccc6n2c5c31)C(=O)N(CCCN)C4=O | 37.1% (inactive) |
| COc1ccc(-c2nc3ncccn3c2-c2nnc(-c3ccc(F)cc3)o2)cc1 | 110% (inactive) |
